Reference: PMC4081100, “A DNA-binding-site landscape and regulatory network analysis for NAC transcription factors in Arabidopsis thaliana”

Columns and labels:
Test in all cases: universal protein binding microarray (PBM); transcription factors of Arabidopsis thaliana; high values mean tight binding
Conditions in all cases: protein: recombinant; tags: GST; chain copies: 2; dsDNA, one strand shown
[1] = biological target: T1, GST-ANAC092(1-176) (Arabidopsis thaliana, UniProt Q9FKA0 1-176)
T1 sequence: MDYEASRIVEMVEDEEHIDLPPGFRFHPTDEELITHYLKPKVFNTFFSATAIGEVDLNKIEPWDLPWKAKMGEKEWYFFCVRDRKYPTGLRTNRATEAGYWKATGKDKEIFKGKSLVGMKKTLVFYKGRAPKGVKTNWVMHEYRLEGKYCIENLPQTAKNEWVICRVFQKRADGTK
Outline: (§1)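 GST-tagged proteins (NAC-domain, full-length or DNA-binding-domain) were induced in cells, with zinc acetate supplied for zinc-finger proteins, then purified on glutathione–Sepharose 4B. Each was tested in duplicate at 200 to 500 nM final on custom all-10-mer Agilent 4 × 180K arrays rendered double-stranded by primer extension. The binding value is the normalised enrichment score (E-score) across gapped and ungapped 8-mers.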

[2] = biological target: T2, GST-ANAC019 NAC domain (Arabidopsis thaliana, UniProt Q9C932 14-162)
T2 sequence: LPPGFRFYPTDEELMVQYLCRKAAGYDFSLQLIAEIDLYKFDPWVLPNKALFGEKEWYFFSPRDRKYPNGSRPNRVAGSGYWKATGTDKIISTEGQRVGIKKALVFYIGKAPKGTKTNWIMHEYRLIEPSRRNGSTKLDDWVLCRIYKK
Outline: as §1

[3] = biological target: T3, GST-ANAC055(1-171) (Arabidopsis thaliana, UniProt Q9LDY8 1-171)
T3 sequence: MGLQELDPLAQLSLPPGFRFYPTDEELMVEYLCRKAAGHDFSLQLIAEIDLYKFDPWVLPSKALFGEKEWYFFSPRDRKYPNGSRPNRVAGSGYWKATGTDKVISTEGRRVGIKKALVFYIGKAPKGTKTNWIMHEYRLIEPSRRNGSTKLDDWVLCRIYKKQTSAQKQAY
Outline: as §1

[4] = biological target: T4, GST-ATAF1 NAC domain (Arabidopsis thaliana, UniProt Q39013 7-158)
T4 sequence: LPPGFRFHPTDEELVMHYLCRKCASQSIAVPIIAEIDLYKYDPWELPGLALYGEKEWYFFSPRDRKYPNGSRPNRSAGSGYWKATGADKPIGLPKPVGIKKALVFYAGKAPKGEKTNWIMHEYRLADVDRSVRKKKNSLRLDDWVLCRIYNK
Outline: as §1

[5] = biological target: T5, GST-ANAC092(1-285) full length (Arabidopsis thaliana, UniProt Q9FKA0 1-285)
T5 sequence: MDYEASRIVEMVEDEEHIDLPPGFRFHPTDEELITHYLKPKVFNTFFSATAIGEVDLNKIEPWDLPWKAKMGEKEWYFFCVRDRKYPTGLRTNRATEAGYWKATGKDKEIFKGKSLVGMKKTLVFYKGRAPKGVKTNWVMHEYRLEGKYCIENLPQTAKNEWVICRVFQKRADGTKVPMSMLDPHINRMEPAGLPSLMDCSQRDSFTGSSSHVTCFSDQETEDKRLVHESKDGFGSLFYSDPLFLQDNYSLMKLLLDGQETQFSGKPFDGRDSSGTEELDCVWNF
Outline: as §1

[6] = biological target: T6, GST-NAP(1-166) (Arabidopsis thaliana, UniProt O49255 1-166)
T6 sequence: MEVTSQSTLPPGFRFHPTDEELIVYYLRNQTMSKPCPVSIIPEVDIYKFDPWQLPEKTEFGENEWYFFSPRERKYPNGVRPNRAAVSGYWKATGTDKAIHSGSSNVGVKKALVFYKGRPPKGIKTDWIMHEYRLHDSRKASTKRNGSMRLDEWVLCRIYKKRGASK
Outline: as §1

[7] = biological target: T7, GST-NST2(1-184) (Arabidopsis thaliana, UniProt Q9M274 1-184)
T7 sequence: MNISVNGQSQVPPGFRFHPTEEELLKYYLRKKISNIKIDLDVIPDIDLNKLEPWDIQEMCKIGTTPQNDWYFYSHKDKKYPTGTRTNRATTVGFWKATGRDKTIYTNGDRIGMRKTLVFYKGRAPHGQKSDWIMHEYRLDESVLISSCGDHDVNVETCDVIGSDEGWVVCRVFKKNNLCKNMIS
Outline: as §1

[8] = biological target: T8, GST-SND1(1-203) (Arabidopsis thaliana, UniProt Q9LPI7 1-203)
T8 sequence: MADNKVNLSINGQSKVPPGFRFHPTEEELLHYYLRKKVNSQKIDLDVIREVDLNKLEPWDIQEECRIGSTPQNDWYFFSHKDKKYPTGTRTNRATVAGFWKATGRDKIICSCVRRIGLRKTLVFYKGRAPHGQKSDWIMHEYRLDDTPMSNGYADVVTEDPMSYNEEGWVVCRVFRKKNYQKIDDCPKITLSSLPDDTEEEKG
Outline: as §1

[9] = biological target: T9, GST-VND3 NAC domain (Arabidopsis thaliana, UniProt Q9FH59 12-162)
T9 sequence: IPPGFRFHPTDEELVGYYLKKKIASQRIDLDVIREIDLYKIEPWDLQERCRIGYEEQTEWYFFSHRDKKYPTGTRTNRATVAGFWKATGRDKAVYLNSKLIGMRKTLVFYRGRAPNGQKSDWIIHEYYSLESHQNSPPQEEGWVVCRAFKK
Outline: as §1

[10] = biological target: T10, GST-VND7 NAC domain (Arabidopsis thaliana, UniProt Q9C8W9 9-158)
T10 sequence: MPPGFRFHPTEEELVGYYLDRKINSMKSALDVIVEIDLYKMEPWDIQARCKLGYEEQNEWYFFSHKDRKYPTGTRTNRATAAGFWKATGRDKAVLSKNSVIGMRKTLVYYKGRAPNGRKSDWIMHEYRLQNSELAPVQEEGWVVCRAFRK
Outline: as §1

AAGCGTGT
binding signal [1]: 0.421 E-score | binding signal [2]: 0.242 E-score | binding signal [3]: 0.167 E-score | binding signal [4]: 0.207 E-score | binding signal [5]: 0.44 E-score | binding signal [6]: 0.133 E-score | binding signal [7]: 0.192 E-score | binding signal [8]: 0.186 E-score | binding signal [9]: 0.126 E-score | binding signal [10]: 0.213 E-score

AACACGGA
binding signal [1]: 0.298 E-score | binding signal [2]: 0.413 E-score | binding signal [3]: 0.397 E-score | binding signal [4]: 0.299 E-score | binding signal [5]: 0.274 E-score | binding signal [6]: 0.268 E-score | binding signal [7]: 0.173 E-score | binding signal [8]: 0.0986 E-score | binding signal [9]: 0.319 E-score | binding signal [10]: 0.362 E-score

AGCGTGTC
binding signal [1]: 0.398 E-score | binding signal [2]: 0.206 E-score | binding signal [3]: 0.174 E-score | binding signal [4]: 0.165 E-score | binding signal [5]: 0.432 E-score | binding signal [6]: 0.0924 E-score | binding signal [7]: 0.107 E-score | binding signal [8]: 0.131 E-score | binding signal [9]: 0.156 E-score | binding signal [10]: 0.208 E-score

AGCGTGTA
binding signal [1]: 0.418 E-score | binding signal [2]: 0.0634 E-score | binding signal [3]: 0.112 E-score | binding signal [4]: 0.136 E-score | binding signal [5]: 0.436 E-score | binding signal [6]: 0.198 E-score | binding signal [7]: 0.22 E-score | binding signal [8]: 0.274 E-score | binding signal [9]: 0.129 E-score | binding signal [10]: 0.163 E-score

CTAACGTA
binding signal [1]: 0.323 E-score | binding signal [2]: 0.0668 E-score | binding signal [3]: 0.216 E-score | binding signal [4]: 0.29 E-score | binding signal [5]: 0.391 E-score | binding signal [6]: 0.173 E-score | binding signal [7]: 0.277 E-score | binding signal [8]: 0.426 E-score | binding signal [9]: 0.25 E-score | binding signal [10]: 0.165 E-score

ACGTCATC
binding signal [1]: 0.418 E-score | binding signal [2]: 0.288 E-score | binding signal [3]: 0.285 E-score | binding signal [4]: 0.291 E-score | binding signal [5]: 0.449 E-score | binding signal [6]: 0.343 E-score | binding signal [7]: 0.214 E-score | binding signal [8]: 0.411 E-score | binding signal [9]: 0.327 E-score | binding signal [10]: 0.273 E-score
